{"source": "the supplement of paper PMC4466140", "test_in_all_cases": "SPOT peptide array binding signal intensity (averaged, normalized) (arbitrary units (background-subtracted, floor 0; scale differs between SH3 domains)); higher = stronger binding of the SH3 domain to the peptide", "key": {"[1]": {"target": "ScBbc1", "outline": "(§1)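 Detection of bound protein relied on anti-GST antibody, an HRP anti-mouse secondary and luminol, with imaging and quantification in Genespotter. The bound protein was GST-fused SH3 domains from four yeast species, incubated at 10 μg/ml overnight at 4°C in TBS-based blocking buffer on cellulose membranes carrying synthetic 15-mer peptides with cysteines replaced by serines. Binding signal is normalized, background-subtracted spot intensity averaged over replicates, in arbitrary units that differ between domains.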"}, "[2]": {"target": "ScBem1-D1", "outline": "as §1"}, "[3]": {"target": "ScBzz1-D1", "outline": "as §1"}, "[4]": {"target": "ScBzz1-D2", "outline": "as §1"}, "[5]": {"target": "ScCyk3", "outline": "as §1"}, "[6]": {"target": "ScFus1", "outline": "as §1"}, "[7]": {"target": "ScHof1", "outline": "as §1"}, "[8]": {"target": "ScHse1", "outline": "as §1"}, "[9]": {"target": "ScLsb1", "outline": "as §1"}, "[10]": {"target": "ScLsb2", "outline": "as §1"}, "[11]": {"target": "ScLsb3", "outline": "as §1"}, "[12]": {"target": "ScLsb4", "outline": "as §1"}, "[13]": {"target": "ScMyo3", "outline": "as §1"}, "[14]": {"target": "ScMyo5", "outline": "as §1"}, "[15]": {"target": "ScNbp2", "outline": "as §1"}, "[16]": {"target": "ScPex13", "outline": "as §1"}, "[17]": {"target": "ScRvs167", "outline": "as §1"}, "[18]": {"target": "ScSho1", "outline": "as §1"}, "[19]": {"target": "ScSla1-D1-D2", "outline": "as §1"}, "[20]": {"target": "ScSla1-D3", "outline": "as §1"}, "[21]": {"target": "SpAbp1-D1", "outline": "as §1"}, "[22]": {"target": "SpBbc1", "outline": "as §1"}, "[23]": {"target": "SpBzz1-D1", "outline": "as §1"}, "[24]": {"target": "SpBzz1-D2", "outline": "as §1"}, "[25]": {"target": "SpCyk3", "outline": "as §1"}, "[26]": {"target": "SpHof1", "outline": "as §1"}, "[27]": {"target": "SpHof1-2", "outline": "as §1"}, "[28]": {"target": "SpHof1-3", "outline": "as §1"}, "[29]": {"target": "SpHse1", "outline": "as §1"}, "[30]": {"target": "SpLsb1", "outline": "as §1"}, "[31]": {"target": "SpLsb4", "outline": "as §1"}, "[32]": {"target": "SpMyo1", "outline": "as §1"}, "[33]": {"target": "SpNbp2", "outline": "as §1"}, "[34]": {"target": "SpPex13", "outline": "as §1"}, "[35]": {"target": "SpRvs167", "outline": "as §1"}, "[36]": {"target": "SpSla1-D1-D2", "outline": "as §1"}, "[37]": {"target": "SpSla1-D3", "outline": "as §1"}}, "data": [{"binder": "ERPKRRAPPPVPKKP", "values": [{"measurement": "SPOT peptide array binding signal intensity", "setting": "[1]", "value": 460}, {"measurement": "SPOT peptide array binding signal intensity", "setting": "[2]", "value": 4}, {"measurement": "SPOT peptide array binding signal intensity", "setting": "[3]", "value": 2120}, {"measurement": "SPOT peptide array binding signal intensity", "setting": "[4]", "value": 66}, {"measurement": "SPOT peptide array binding signal intensity", "setting": "[5]", "value": 2.5}, {"measurement": "SPOT peptide array binding signal intensity", "setting": "[6]", "value": 6}, {"measurement": "SPOT peptide array binding signal intensity", "setting": "[7]", "value": "≤ 0"}, {"measurement": "SPOT peptide array binding signal intensity", "setting": "[8]", "value": "≤ 0"}, {"measurement": "SPOT peptide array binding signal intensity", "setting": "[9]", "value": 101}, {"measurement": "SPOT peptide array binding signal intensity", "setting": "[10]", "value": 70}, {"measurement": "SPOT peptide array binding signal intensity", "setting": "[11]", "value": 608}, {"measurement": "SPOT peptide array binding signal intensity", "setting": "[12]", "value": 10}, {"measurement": "SPOT peptide array binding signal intensity", "setting": "[13]", "value": 1180}, {"measurement": "SPOT peptide array binding signal intensity", "setting": "[14]", "value": 959}, {"measurement": "SPOT peptide array binding signal intensity", "setting": "[15]", "value": 577}, {"measurement": "SPOT peptide array binding signal intensity", "setting": "[16]", "value": 257}, {"measurement": "SPOT peptide array binding signal intensity", "setting": "[17]", "value": 151}, {"measurement": "SPOT peptide array binding signal intensity", "setting": "[18]", "value": 166}, {"measurement": "SPOT peptide array binding signal intensity", "setting": "[19]", "value": 1960}, {"measurement": "SPOT peptide array binding signal intensity", "setting": "[20]", "value": 691}, {"measurement": "SPOT peptide array binding signal intensity", "setting": "[21]", "value": 280}, {"measurement": "SPOT peptide array binding signal intensity", "setting": "[22]", "value": 76}, {"measurement": "SPOT peptide array binding signal intensity", "setting": "[23]", "value": 1460}, {"measurement": "SPOT peptide array binding signal intensity", "setting": "[24]", "value": 40.2}, {"measurement": "SPOT peptide array binding signal intensity", "setting": "[25]", "value": 1}, {"measurement": "SPOT peptide array binding signal intensity", "setting": "[26]", "value": 112}, {"measurement": "SPOT peptide array binding signal intensity", "setting": "[27]", "value": 12}, {"measurement": "SPOT peptide array binding signal intensity", "setting": "[28]", "value": 122}, {"measurement": "SPOT peptide array binding signal intensity", "setting": "[29]", "value": 43.2}, {"measurement": "SPOT peptide array binding signal intensity", "setting": "[30]", "value": 302}, {"measurement": "SPOT peptide array binding signal intensity", "setting": "[31]", "value": 489}, {"measurement": "SPOT peptide array binding signal intensity", "setting": "[32]", "value": 1100}, {"measurement": "SPOT peptide array binding signal intensity", "setting": "[33]", "value": 10}, {"measurement": "SPOT peptide array binding signal intensity", "setting": "[34]", "value": 15}, {"measurement": "SPOT peptide array binding signal intensity", "setting": "[35]", "value": 175}, {"measurement": "SPOT peptide array binding signal intensity", "setting": "[36]", "value": 215}, {"measurement": "SPOT peptide array binding signal intensity", "setting": "[37]", "value": "≤ 0"}]}]}
